Data published in ChEMBL document CHEMBL1961873, “Compounds: GSK PKIS; Assays: Nanosyn kinase panel” (2012).

The compounds below were run against Aurora kinase B (Homo sapiens) (UniProt Q96GD4). Settings: at 1 µM.
Aurora kinase B (Homo sapiens), sequence (Q96GD4 whole entry): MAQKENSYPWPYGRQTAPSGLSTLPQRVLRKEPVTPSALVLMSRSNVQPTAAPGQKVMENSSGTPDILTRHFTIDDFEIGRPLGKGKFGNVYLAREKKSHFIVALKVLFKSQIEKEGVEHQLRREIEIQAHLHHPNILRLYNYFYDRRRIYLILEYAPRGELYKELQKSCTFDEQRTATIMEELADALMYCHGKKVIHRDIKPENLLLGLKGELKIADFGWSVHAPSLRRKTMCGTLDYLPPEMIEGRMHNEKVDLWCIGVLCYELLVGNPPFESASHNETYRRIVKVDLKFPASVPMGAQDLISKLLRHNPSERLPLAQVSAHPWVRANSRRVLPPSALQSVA
For `O=C1Nc2ccc(I)cc2C1=Cc1cc(Br)c(O)c(Br)c1`, the inhibition was 3.08%. In the case of `CCS(=O)(=O)c1ccc(OC)c(Nc2ncc(-c3cccc(-c4ccccc4F)c3)o2)c1`, the inhibition is reported as 3.48%. Compound `COc1ccc(-c2ccc3c(NC(=O)C4CC4)n[nH]c3n2)cc1` has an inhibition of 5.77%. `CCc1ccc(Oc2nccc(-c3c(-c4ccc(F)cc4)ncn3C3CCNCC3)n2)cc1` showed an inhibition of 2.75%. Work on `NCc1ccc(-n2c(-c3nonc3N)nc3cnccc32)cc1` yielded an inhibition of 12.4%. `CN1CCN(CCCNc2nc3ccc(Oc4ccc(NC(=O)Nc5cc(C(F)(F)F)ccc5F)cc4)cc3[nH]2)CC1` gave an inhibition of 4.51%. Work on `NS(=O)(=O)c1ccc(Nc2cc(-c3ccc(O)c(F)c3)n[nH]2)cc1` yielded an inhibition of 19.4%. With `NS(=O)(=O)c1ccc(N/N=C2\C(=O)Nc3ccc(-c4cnco4)cc32)cc1` the inhibition was 1.73%. Work on `CCc1cccc(CC)c1/C=C/c1cncc(C(=O)NC)c1` yielded an inhibition of 6.73%. With `FC(F)(F)c1cccc(Nc2nccc(-c3cnn4nc(-c5ccccc5)ccc34)n2)c1` the inhibition was 8.1%. Compound `COc1ccc2cc(-c3c(-c4ccncc4)nc(-c4ccc([S+](C)[O-])cc4C)n3C)ccc2c1` (configuration not stated) has an inhibition of 6.06%. `CCS(=O)(=O)c1ccc(OC)c(Nc2ncc(-c3ccccc3Cl)o2)c1` was tested, and the inhibition was 5.12%. `C[C@@H](Oc1cc(-n2cnc3ccc(OCC4CCN(C)CC4)cc32)sc1C(N)=O)c1ccccc1Cl` gave an inhibition of 5.33%. `C[C@@H](Oc1cc(-n2cnc3ccc(OC4CCN(C)CC4)cc32)sc1C(N)=O)c1ccccc1Cl` was tested, and the inhibition was 1.75%. `CCN(CC)Cc1ccc(Nc2nccc(-c3cnn4ncccc34)n2)cc1` was tested, and the inhibition was 63.7%. In the case of `Fc1ccc(-c2ncn(CCCN3CCOCC3)c2-c2ccncc2)cc1`, the inhibition is reported as 5.52%. For `Fc1ccc(-c2nc3n(c2-c2ccncc2)CCS3)cc1`, the inhibition was 2.92%. `Fc1ccc(-c2ncn(C3CCNCC3)c2-c2ccnc(Oc3ccc4c(c3)OCO4)n2)cc1` showed an inhibition of 7.86%. Compound `Fc1ccc(-c2c(-c3ccncc3)nc3n2CCS3)cc1` has an inhibition of 1.83%. Compound `O=C(Nc1n[nH]c2nc(-c3ccc(O)cc3)c(Br)cc12)C1CC1` has an inhibition of 12.7%. For `CN(C)CCOc1ccc(-c2cc(-c3ccc4c(c3)CCC4=NO)c(-c3ccncc3)o2)cc1`, the inhibition was 1.93%. Compound `COc1ccc(C2=C(N3CCc4ccccc43)C(=O)NC2=O)cc1` has an inhibition of 5.83%. Compound `CN(c1ccc(NC(=O)Nc2c(Cl)cccc2Cl)cc1)c1ccnc(Nc2cccc(CS(C)(=O)=O)c2)n1` has an inhibition of 84.2%. `Cc1ccc(C(=O)NC2CCC2)cc1-c1ccc(C(=O)NCC2CC2)cc1` gave an inhibition of 5.72%. With `COc1cccc(-n2cnc3c(N/N=C/c4ccncc4)ncnc32)c1` the inhibition was 7.54%. In the case of `Cc1ccc(C(=O)NC(C)C)cc1-c1ccc(C(=O)NCC2CC2)cc1`, the inhibition is reported as 2.24%. For `NC(=O)Cc1ccccc1Oc1nccc(-c2c(-c3ccc(F)cc3)ncn2C2CCNCC2)n1`, the inhibition was 1.02%. `O=C1Nc2ccccc2/C1=C/Nc1ccc(-n2cncn2)cc1` showed an inhibition of 27.7%. `c1ccc(Oc2ccc(Nc3ncc(-c4ccccc4)o3)cc2)cc1` was tested, and the inhibition was 7.16%. `COc1cc2ncn(-c3cc(OCc4ccccc4C(F)(F)F)c(C(C)=O)s3)c2cc1OC` gave an inhibition of 9.68%. `COc1ccc2ncn(-c3cc(O[C@H](C)c4ccccc4Cl)c(C(N)=O)s3)c2c1` was tested, and the inhibition was 1.24%. `CCc1nccc2c1nc(-c1nonc1N)n2CC` was tested, and the inhibition was 5.03%. For `CN(C)c1ccc2c(c1)/C(=C/Nc1ccc(S(N)(=O)=O)cc1)C(=O)N2`, the inhibition was 30.4%. `COc1cc2ncn(-c3cc(OCc4cccs4)c(C(N)=O)s3)c2cc1OC` showed an inhibition of 20%.

Each compound was assayed against T1, Aurora kinase C (Homo sapiens) (UniProt Q9UQB9). Settings: at 0.1 µM.
T1 sequence (whole entry): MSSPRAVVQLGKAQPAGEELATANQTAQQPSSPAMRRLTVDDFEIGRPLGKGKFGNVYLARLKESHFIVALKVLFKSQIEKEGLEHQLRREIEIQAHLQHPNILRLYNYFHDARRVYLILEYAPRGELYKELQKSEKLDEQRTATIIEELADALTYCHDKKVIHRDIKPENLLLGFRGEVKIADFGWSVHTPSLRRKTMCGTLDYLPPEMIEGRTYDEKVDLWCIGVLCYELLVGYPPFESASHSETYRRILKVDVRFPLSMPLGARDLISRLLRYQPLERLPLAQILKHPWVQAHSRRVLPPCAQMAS
Compound `O=C1Nc2ccc(I)cc2C1=Cc1cc(Br)c(O)c(Br)c1` has an inhibition of 0.09%. In the case of `CCS(=O)(=O)c1ccc(OC)c(Nc2ncc(-c3cccc(-c4ccccc4F)c3)o2)c1`, the inhibition is reported as 0.45%. In the case of `COc1ccc(-c2ccc3c(NC(=O)C4CC4)n[nH]c3n2)cc1`, the inhibition is reported as -5.01%. `CCc1ccc(Oc2nccc(-c3c(-c4ccc(F)cc4)ncn3C3CCNCC3)n2)cc1` gave an inhibition of 1.29%. `NCc1ccc(-n2c(-c3nonc3N)nc3cnccc32)cc1` gave an inhibition of 3.83%. `CN1CCN(CCCNc2nc3ccc(Oc4ccc(NC(=O)Nc5cc(C(F)(F)F)ccc5F)cc4)cc3[nH]2)CC1` gave an inhibition of -5.06%. In the case of `NS(=O)(=O)c1ccc(Nc2cc(-c3ccc(O)c(F)c3)n[nH]2)cc1`, the inhibition is reported as -0.76%. `NS(=O)(=O)c1ccc(N/N=C2\C(=O)Nc3ccc(-c4cnco4)cc32)cc1` was tested, and the inhibition was -3.12%. `CCc1cccc(CC)c1/C=C/c1cncc(C(=O)NC)c1` showed an inhibition of 0.82%. With `FC(F)(F)c1cccc(Nc2nccc(-c3cnn4nc(-c5ccccc5)ccc34)n2)c1` the inhibition was 1.82%. With `COc1ccc2cc(-c3c(-c4ccncc4)nc(-c4ccc([S+](C)[O-])cc4C)n3C)ccc2c1` (configuration not stated) the inhibition was -0.11%. `CCS(=O)(=O)c1ccc(OC)c(Nc2ncc(-c3ccccc3Cl)o2)c1` was tested, and the inhibition was 1.38%. With `C[C@@H](Oc1cc(-n2cnc3ccc(OCC4CCN(C)CC4)cc32)sc1C(N)=O)c1ccccc1Cl` the inhibition was -0.3%. With `C[C@@H](Oc1cc(-n2cnc3ccc(OC4CCN(C)CC4)cc32)sc1C(N)=O)c1ccccc1Cl` the inhibition was -3.34%. In the case of `CCN(CC)Cc1ccc(Nc2nccc(-c3cnn4ncccc34)n2)cc1`, the inhibition is reported as 38%. Compound `Fc1ccc(-c2ncn(CCCN3CCOCC3)c2-c2ccncc2)cc1` has an inhibition of -0.04%. In the case of `Fc1ccc(-c2nc3n(c2-c2ccncc2)CCS3)cc1`, the inhibition is reported as -1.97%. `Fc1ccc(-c2ncn(C3CCNCC3)c2-c2ccnc(Oc3ccc4c(c3)OCO4)n2)cc1` was tested, and the inhibition was 7.07%. For `Fc1ccc(-c2c(-c3ccncc3)nc3n2CCS3)cc1`, the inhibition was -4.05%. With `O=C(Nc1n[nH]c2nc(-c3ccc(O)cc3)c(Br)cc12)C1CC1` the inhibition was 2.12%. Work on `CN(C)CCOc1ccc(-c2cc(-c3ccc4c(c3)CCC4=NO)c(-c3ccncc3)o2)cc1` yielded an inhibition of 0.74%. In the case of `COc1ccc(C2=C(N3CCc4ccccc43)C(=O)NC2=O)cc1`, the inhibition is reported as 1.68%. Work on `Cc1ccc(C(=O)NC2CCC2)cc1-c1ccc(C(=O)NCC2CC2)cc1` yielded an inhibition of 0.47%. `COc1cccc(-n2cnc3c(N/N=C/c4ccncc4)ncnc32)c1` was tested, and the inhibition was 0.73%. With `Cc1ccc(C(=O)NC(C)C)cc1-c1ccc(C(=O)NCC2CC2)cc1` the inhibition was -0.96%. With `NC(=O)Cc1ccccc1Oc1nccc(-c2c(-c3ccc(F)cc3)ncn2C2CCNCC2)n1` the inhibition was -0.43%. For `O=C1Nc2ccccc2/C1=C/Nc1ccc(-n2cncn2)cc1`, the inhibition was 3.93%. For `c1ccc(Oc2ccc(Nc3ncc(-c4ccccc4)o3)cc2)cc1`, the inhibition was 0.67%. Compound `COc1cc2ncn(-c3cc(OCc4ccccc4C(F)(F)F)c(C(C)=O)s3)c2cc1OC` has an inhibition of 3%. Compound `COc1ccc2ncn(-c3cc(O[C@H](C)c4ccccc4Cl)c(C(N)=O)s3)c2c1` has an inhibition of -3.77%. `CCc1nccc2c1nc(-c1nonc1N)n2CC` showed an inhibition of 0.67%. For `CN(C)c1ccc2c(c1)/C(=C/Nc1ccc(S(N)(=O)=O)cc1)C(=O)N2`, the inhibition was 17.9%. With `COc1cc2ncn(-c3cc(OCc4cccs4)c(C(N)=O)s3)c2cc1OC` the inhibition was -0.54%.
